# Pf growth 96h: P. falciparum growth inhibition at 96 hours; P. falciparum luciferase reporter growth, 96 h; Potency, µM (top dose mostly 28.7 µM), without a hit: top-dose activity change, negative = inhibition, most hits filed as inhibitors; hit rate 6.9% among 320,000; active = well fitted inhibition curve with a large enough effect; inconclusive = small, poorly fitted or top-dose-only effect, or another doubt; inactive = no such curve, though single readings can be large or run the other way; also: % is scaled to controls: 0 for no effect and ±100 for the full control effect
#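 Plates of compound plus infected erythrocytes (2% hematocrit, 0.05% parasitemia final) incubate 96 hours, 37 C, 5% CO2. Detection reagent added; reduced luminescence from the parasites' luciferase reporter flags inhibition.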
# NS1 inh: influenza NS1 inhibition | hit rate 0.4% among 270,000 | Potency, µM (doses to about 46.1 µM), without a hit: at the top dose activity, positive = more growth; also: actives are rising curves; nearly all actives have a fitted effect of over 50% in size
#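 Recovery from NS1-induced slow growth read by OD600 in budding yeast switched to galactose assay medium (pH 6.0, -URA) at 1:100 dilution. Compound 23 nl per well; the matching strain lacking NS1 serves as control.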
# Pf growth 48h: inhibits P. falciparum growth in the first generation, 48 h; P. falciparum luciferase growth in erythrocytes, 48 h; Potency, µM (highest dose often 28.7 µM), inactives show at the top dose activity change, negative = inhibition, hits mostly inhibitors; hit rate 5.9% among 310,000; AID 504832; active = well fitted inhibition curve with a large enough effect; inconclusive = small, poorly fitted or top-dose-only effect, or another doubt; inactive = no such curve, though single readings can be large or run the other way; also: % is scaled to controls: 0 for no effect and ±100 for the full control effect
#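 Firefly luciferase activity from engineered P. falciparum reports growth; inhibitors lower the luminescent signal. Cultures contained 2% hematocrit erythrocytes at 0.1% final parasitemia.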
# SARS PLP yeast: blocks SARS-CoV papain-like protease in a yeast assay | S. cerevisiae expressing SARS-CoV PLpro, growth rescue | Potency, µM (top dose mostly 32.9 µM), for the others: at the highest dose activity, positive = growth rescue, hits mostly activators | hit rate 0.19% among 330,000 | AID 485353; also: 0% is about no effect; nearly all actives have a fitted effect of over 55% in size
# Numbers without * were called inactive; ? = inconclusive; · = not tested or not shown; [ ] = remark or other dose. Shown are actives, neighbours in structure and some others; about 10% of the full set was active somewhere. Unless noted, calls follow the shape of the full dose curve. Potency is read from the fitted curve at half-maximal effect.
SMILES,Pf growth 96h,NS1 inh,Pf growth 48h,SARS PLP yeast
COc1ccc(C(c2nnnn2Cc2ccc(F)cc2)N2CCN(c3ccc(OC)cc3)CC2)cc1 (configuration not stated),50%,-30%,10µM*,-14%
Cc1ccc(N(CCC(=O)N2CCOCC2)S(=O)(=O)c2ccccc2)cc1,-3%,·,-14%,·
Cc1ccc(Cl)c(NC(=O)COC(=O)c2nn(C)c(=O)c3ccccc23)c1Cl,13%,·,24%,1%
CCCn1c(SCC(=O)O)nc2ccccc21,32%,-9%,25%,-1%
CC1CCN(S(=O)(=O)CCNC(=O)c2ccc(F)cc2)CC1,22%,·,19%,1%
O=C(OCC(=O)C12CC3CC(CC(C3)C1)C2)c1ccc(O)cc1O,33%,·,3%,-2%
CC1(c2ccccn2)Nc2ccccc2-c2nc3ccccc3n21 (configuration not stated),9%[5.75 µM],-68%,1.7µM*,-6%
Cc1ccc(-n2cc(CNCCCn3ccnc3C)c(-c3ccc(F)cc3)n2)cc1,23%,0%,2.3µM*,1%
Cc1onc(-c2ccc(Cl)cc2)c1-c1ccnn1S(=O)(=O)c1cccc(C(F)(F)F)c1,3.3µM*,1%,1.7µM*,1%
COc1ccc(CNC(=S)N/N=C(/C)c2ccccc2)cc1,-18%,-7%,42%,-1%
CC(/C=C1\SC(=O)N(CCCC(=O)O)C1=O)=C\c1ccccc1,5.9µM*,-2%,?,-1%
CCCC(C(=O)NC1CCCC1)N(Cc1ccc2c(c1)OCO2)C(=O)c1snc(C(N)=O)c1N (configuration not stated),9.3µM*,8%,·,16%
COCCn1c(=NC(C)=O)sc2cc([N+](=O)[O-])ccc21,13%,30%,35%,1%
O=C(CN(Cc1ccccc1)S(=O)(=O)c1ccccc1)N/N=C/c1ccccc1C(=O)O,?,4%,5%,-1%
Cc1onc(-c2c(Cl)cccc2Cl)c1CO/N=C(\C#N)c1c(Cl)cccc1Cl,?,-1%,15µM*,-2%
COCCOC(=O)c1c(N)n(CCCN2CCOCC2)c2nc3ccccc3nc12,0%,6%,?,0%
Cc1cccc(OCC(=O)Nc2ccccc2N2CCN(C)CC2)c1,8%,4%,5%,0%
Cc1ccc([N+](=O)[O-])cc1NC(=O)Nc1cccc(F)c1,?,6%,7.4µM*,10%
Cc1[nH]c2ccccc2c(=O)c1SC(F)(F)C(F)C(F)(F)F (configuration not stated),3.3µM*,-93%,0.83µM*,-28%
O=C(CCC(=O)N1CCOCC1)NCc1cccc(C(F)(F)F)c1,-16%,·,?,-1%
O=C1C2=C(C(=O)c3ccccc31)C1O[C@](c3ccsc3)(Cc3ccccc31)O2,39%[5.75 µM],9%,1.2µM*,?
CCOc1cc(CNCCO)cc(Br)c1OCc1ccc(Cl)cc1Cl,-21%,-161%,8.3µM*,-6%
COC(=O)CNC(c1ccccc1)c1cc(Br)ccc1N (configuration not stated),24%,6%,8%,-1%
CC1(C)C(=O)N(CCN2CCC(C(=O)c3ccc(F)cc3)CC2)c2ccccc21,?,-13%,15µM*,·
COc1ccc(NC(=O)NCc2ccc(Cl)cc2)cc1,3%,-7%,12%,-2%
SMILES,Pf growth 96h,NS1 inh,Pf growth 48h,SARS PLP yeast
COC(=O)[C@@]12CCCCN1[C@H](c1ccc(-c3ccc(F)cc3)c(OC)c1)[C@@H]1C(=O)N(C)C(=O)[C@@H]12,12µM*,·,13µM*,0%
COc1ccc(-c2[nH]c(-c3ccccc3)nc2SCC(=O)NC2CCCC2)cc1,12µM*,-76%,-29%,12%
COC(=O)C1=C(c2cccc(C#N)c2)C[C@@H]2CC[C@H]1N2C(=O)NCc1cccc2ccccc12,?,·,8.3µM*,0%
CC(C)CN1CCN(C(=O)CCc2nnc(Cc3c[nH]c4ccccc34)o2)[C@@H](C)C1=O,-12%,8%,-19%,3%
C/C(=N/NS(=O)(=O)c1cccc([N+](=O)[O-])c1)c1ccncc1,-22%,-4%,13%,-4%
CC(Oc1ccccc1)C(=O)N=C1SC2CS(=O)(=O)CC2N1Cc1ccccc1 (configuration not stated),22%,-6%,-16%,11%
Cc1ncc([N+](=O)[O-])n1C[C@H](O)CCl,-14%[12.8 µM],·,-5%[12.8 µM],·
CCCCn1c(CNC(=O)c2cccs2)nc2ccccc21,2.1µM*,-7%,5.2µM*,-2%
CC(NCc1cccc(Cl)c1Cl)C(O)c1ccccc1 (configuration not stated),4.7µM*,10%,9.3µM*,24%
COCCCNc1nc(N)c([N+](=O)[O-])c(Nc2cc(OC)ccc2OC)n1,?,2%,-25%,0%
CC1C(=O)C(C)C(c2ccc([N+](=O)[O-])cc2)NC1c1ccc([N+](=O)[O-])cc1 (configuration not stated),41%,5%,?,1%
Cc1ccc(S(=O)(=O)n2nccc2-c2c(-c3ccccc3)noc2C)cc1,?,-6%,5.9µM*,0%
O=C(Nc1ccc(C(F)(F)F)cc1[N+](=O)[O-])O[C@H]1[C@H](Cc2ccccc2)NS(=O)(=O)[C@H]2C[C@@H]3C=C[C@]12O3,?,·,?,2%
C#CCOCCOCCOCCNc1nc(N2CCOCC2)nc(N2CCN(C(=O)[C@H](Cc3ccc(O)cc3)n3cc([C@@H](N)CC(C)C)nn3)CC2)n1,12µM*,1%,5.2µM*,0%
O=C(CC1NCCC[C@H]1O)Cn1cnc2cc(Br)c(Cl)cc2c1=O (some centres not stated),?,·,0.6µM*,·
O=C1c2ccccc2CCC12N=NCC2c1ccc(Br)cc1 (configuration not stated),2.3µM*,-112%,·,-24%
O=C(COc1ccccc1)OCc1cc(-c2ccco2)on1,36%,·,39%,-4%
Cc1[nH]c(-c2ccc(F)cc2)cc1C(=O)N1CCN(c2cccc(Cl)c2)CC1,-20%,-52%,?,-6%
COC(=O)[C@@]12CCCN1[C@H](c1ccc(-c3ccc(C(C)=O)cc3)c(OC)c1)[C@H]1C(=O)N(C)C(=O)[C@H]12,?,·,13µM*,-7%

# Screening data (PubChem BioAssay)
